# Compounds with a hit are over-represented: about 21% of the library has one in this group of screens.
# Pf growth 48h = inhibits P. falciparum growth in the first generation, 48 h; Potency, µM (series often up to 28.7 µM), without a hit: at the top dose activity change, negative = inhibition, hits mostly inhibitors; AID 504832; 5.9% of 310,000 active; P. falciparum luciferase growth in erythrocytes, 48 h; note: potency is the fitted concentration of half-maximal effect; % is set by controls: 0 for no effect and ±100 for the full control effect
#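 Here the parasites carry a stable luciferase gene and grow inside erythrocytes in Albumax-based RPMI medium with compound for one erythrocytic cycle. Activity is scored as loss of luminescent signal.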
# Shiga toxin inh = blocks Shiga toxin action in Vero cells | Vero cells, Shiga toxin protein synthesis inhibition reporter | inhibition, % at 38.7 µM | 9.2% of 290,000 active | AID 2315; in the data active = inhibition mostly above about 28%, no sharp cut-off; inactive = mostly below about 43%; note: 0% is about no effect
# Pf growth 96h = P. falciparum growth inhibition at 96 hour, primary screen for plastid delayed-death inhibitors; 6.9% of 320,000 active; P. falciparum luciferase reporter growth, 96 h; Potency, µM (highest dose often 28.7 µM), for the others: at the highest dose activity change, negative = inhibition, usual class: inhibitors; note: potency is the fitted concentration of half-maximal effect; % is set by controls: 0 for no effect and ±100 for the full control effect
#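 Infected RBCs, 2% Hct / 0.05% parasitemia final; luciferase-reporter P. falciparum; cpd 96 h, 37 C, 5% CO2; luciferase detection reagent; luminescence.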
# CHX counter = affects cycloheximide protein synthesis inhibition readout, counter-screen. cell reporter, cycloheximide protein synthesis inhibition counterscreen. max response, %. 12% of 300,000 active. AID 2314; in the data active = max response mostly above about 13%, no sharp cut-off; inactive = mostly below about 14%; note: read at 38.3 µM for the half of the compounds with a filed dose; 0% is about no effect
# An asterisk follows results filed as active; i = inactive; ? = inconclusive; . = not tested or not shown; + = active, no number; ! = not confirmed by another sample; [ ] = dose if it differs, or a comment. Unless noted, calls come from the whole dose curve; as a rule, active = well fitted inhibition curve with a large enough effect; inconclusive = small, poorly fitted or top-dose-only effect, or another doubt; inactive = no such curve, though single readings can be large or run the other way.
SMILES,Pf growth 48h,Shiga toxin inh,Pf growth 96h,CHX counter
CC(C)(C)NC(=O)CN(C(=O)C1CSC(=O)C1)c1ccc2c(c1)OCCO2 (stereo not given),21%,34*,4%,36*
CN(C)c1nc(NCc2ccccc2)nc(N/N=C/c2ccc3c(c2)OCO3)n1,12µM*,-2,?,-3
COc1ccc(-c2nnc(NC(=O)c3ccc([N+](=O)[O-])o3)o2)c(OC)c1,15µM*,-4,12µM*,-2
CCC(=O)Nc1nc(-c2ccc3c(c2)OCCO3)cs1,98%,+,187%,31*
COc1ccccc1C(C)NC(=O)c1ccc(C)o1 (stereo not given),.,-16,13µM*,-2
COc1ccc(C2N(C(=O)c3ccccc3)CCN2C(=O)c2ccccc2)cc1,?,-7,?,-2
O=C(CNC(=O)c1cccs1)Nc1ncccc1O,17%,.,6%,.
O=C(CN1CCN(S(=O)(=O)c2ccc(F)cc2)CC1)c1ccc(O)c(O)c1,-30%,-3,0%,11
COc1cc2c(c(OC)c1OC)-c1ccc(NC(=O)c3ccccc3)c(=O)cc1[C@@H](NC(C)=O)CC2,9.3µM*,-17,?,1
CC1=NN(C(=O)CSCc2ccccc2)C(O)(c2ccccc2)C1 (stereo not given),?,32,62%,16
CN(Cc1nc(-c2ccccc2)no1)C(=O)c1ccc2c(c1)OCO2,1%,.,5%,.
CC1CCCCC1NC(=O)Cn1cnc2sccc2c1=O (stereo not given),-4%,.,-7%,.
Cc1ccc(CC(=O)NCC2CCCCC2)cc1,6%,71*,-17%,26*
Cc1cc(Cl)ccc1OCCn1cncn1,32%,-4,28%,-1
CN1CCCC(OC(=O)c2ccc(C(C)(C)C)cc2)C1 (stereo not given),?,28,i,18*
O=C(CCN1C(=O)c2ccccc2C1=O)Nc1ccc(-c2nc3ccccc3o2)cc1,16%,83*,.,18*
Cc1ccc(C(=O)NCC(=O)N/N=C/c2cccs2)cc1C,9%,17,?,2
O=C(Nc1ccccc1)C1=C[C@@H](c2coc3ccccc3c2=O)C[C@@H](OCc2ccc(CO)cc2)O1,?,-16,?,1
COc1ccccc1C(=O)N/C(N)=N/c1nc2ccccc2o1,45%,37*,50%,20
Cc1cc(C)c(C(=O)C(C)OC(=O)c2ccc(Cl)nc2)cc1C (stereo not given),13%,0,28%,-1
Cc1cccc(/C=C(\C(=O)C(=O)O)c2ccc3ccccc3n2)c1,223%,62*,468%,46*
COC(=O)CN1C(=O)[C@H]2[C@@H](c3ccc(C)o3)N3C(=O)CN(CC4CC4)C(=O)[C@@]3(C)[C@H]2C1=O,0%,15,1%,-3
CCOC(=O)c1sc2nc3c(cc2c1N)COC(C)(CC)C3 (stereo not given),87%,33,-28%,41*
O=C(O)c1ccc(/C=C(\c2nc3ccccc3[nH]2)c2nc3ccccc3s2)cc1,6%,40*,8%,30*
Cc1cc(N)ccc1N=Nc1c(C)n(C)n(-c2ccccc2)c1=O,11%,29,12%,31*
SMILES,Pf growth 48h,Shiga toxin inh,Pf growth 96h,CHX counter
O=C(COc1ccc(Br)cc1Cl)NC(=O)NC1CCCC1,174%,.,159%,.
Cc1sc(NC(=O)c2ccccc2)c(C(=O)NCCN(C)C)c1C,-5%,-8,-8%,2
NC(=O)c1c(NC(=O)CN2CCN(S(=O)(=O)c3ccccc3)CC2)sc2c1CCC2,?,.,6%,.
COc1ccc(OC)c(/C=C2\SC(=S)N(Cc3cccnc3)C2=O)c1,-15%,-3,9.3µM*,-4
Cc1noc(C)c1CSc1nnc(C)c(=O)[nH]1,-16%,2,13%,-3
Cc1cc2c(cc1S(=O)(=O)N1CCOCC1)NC(=O)CO2,11%,-2,-1%,2
CCOC(=O)C(=O)NCC(c1cccs1)S(=O)(=O)c1ccc(F)cc1 (stereo not given),?,.,12µM*,.
O=C(O)CCCc1nc2ccccc2s1,1%,-3,.,-2
CCSc1cnn(-c2ccccc2)c(=O)c1SCC,.,11,27%,1
CCOC(=O)C1(Cc2cccc(Cl)c2)CCCN(C(=O)c2cc(C)on2)C1 (stereo not given),-21%,59*,23%,28*
COc1ccc(C2NC(Cc3ccccc3)(C(=O)O)C3C(=O)N(c4ccccc4OC)C(=O)C23)cc1 (stereo not given),20%,3,11%,8
COc1ccc(Oc2ccc(/C=C/C(=O)c3ccc(O)cc3)cc2[N+](=O)[O-])cc1,12µM*,20,12µM*,7
O=[N+]([O-])c1ccc(S(=O)(=O)N/N=C/c2ccc3c(c2)OCO3)cc1,0%,50*,-15%,31*
CC(C)(C)c1ccc(-n2ncc3c2CCCC3NC(=O)C2(C(N)=O)CC2)cc1 (stereo not given),-14%,8,13µM*,8
O=C(COC(=O)C1CC2CCCC(C1)C2=O)Nc1ccc(Cl)cn1 (stereo not given),0%,.,-11%,.
CCOC(=O)c1cc(-c2ccco2)nc2c1c(C)nn2CCC#N,8.3µM*,-4,?,15
CNc1oc(/C=C/c2ccccc2)nc1C#N,261%,122*,256%,78*
COc1ccc(C(=O)NC(=S)NC(C)C)cc1Br,-3%,65*,?,23*
CCCCCCCNC1=CC(=O)CC(c2ccccc2)C1 (stereo not given),9.3µM*,9,?,12
CC(=O)NC(c1cc(Cl)c2cccnc2c1O)C1CC1 (stereo not given),4.1µM*,.,13µM*,.
Cc1cc(=O)c(C(=O)Nc2cccc(C(=O)NC3CC3)c2)nn1-c1ccccc1Cl,?,.,7.4µM*,.
COc1cc(C2C(N3C(=O)c4ccccc4C3=O)C(=O)N2c2cccc(C)c2)cc(OC)c1OC (stereo not given),4%,10,?,4
C=CCOc1ccc(C2/C(=C(/O)c3ccc(OC)cc3)C(=O)C(=O)N2CCN2CCNCC2)cc1 (stereo not given),.,3,22%,2
N#CC1=C(N)Oc2cc(N)ccc2C1c1ccsc1 (stereo not given),4%,-2,10µM*,-5
CCOc1ccc(NC(=O)CN(C)Cc2ccc3c(c2)OCO3)cc1S(=O)(=O)N1CCCC1,?,.,3.3µM*,.
SMILES,Pf growth 48h,Shiga toxin inh,Pf growth 96h,CHX counter
OC(c1ccccc1)(c1ccccc1)C1CCN(C(=S)NCCc2ccccc2)CC1,?,18,?,-1
C=CCNc1nc(-c2c(C)nc3sccn23)cs1,-8%,50*,5%,25*
NC1=NC(=O)/C(=C/c2ccccc2OS(=O)(=O)c2ccccc2)S1,10µM*,-4,-3%,-1
CCNC(=O)C1CC(=O)N(CCCc2ccccc2)C(=Nc2ccccc2)S1 (stereo not given),?,16,?,-3
CN1/C(=C\C=C2C(=O)NC(=S)NC2=O)C(C)(C)c2ccccc21,16%,-13,-7%,-1
Cc1cc(Cn2nnc(-c3ccc(Br)cc3)n2)cc(C)c1O,?,.,1%,.
COc1ccc(Cl)cc1N1C(=O)CN(Cc2cc(OC)c(OC)c(OC)c2)C1=S,3.3µM*,-12,37%,-3
CC(C)n1nnnc1SCC(=O)c1ccc2c(c1)OCCO2,47%,42*,194%,36*
Nc1ncnc2c1c(-c1ccc(Oc3ccccc3)cc1)cn2C1CCCC1,8.3µM*,.,5.2µM*,.
COc1cc(C(=O)NCCc2ccc(F)cc2)ccc1OCC(=O)N1CCOCC1,-10%,.,-5%,.
